The list is not random: actives were taken first. Their share in the collection is about 3.8%.
ATXN viability = cell viability loss in ATXN counter-screen | Potency, µM (doses to about 56.7 µM), most hits filed as cytotoxic | S2 cells (HEK-293 line with an ATXN2-luciferase reporter) viability, CellTiter-Fluor protease fluorescence, 24 h | AID 651635 | hit rate 0.49% among 400,000; further: nearly all actives have a fitted effect of over 40% in size
Nrf2 inh = inhibitors of Nrf2 signaling. A549 ARE-Fluc reporter, luciferase luminescence, 18-24 h. Potency, µM (top dose mostly 46 µM), inactives show at the highest dose activity change, negative = inhibition, actives largely listed as inhibitors. hit rate 2.1% among 360,000; further: on the % scale 0 is the no-effect control and ±100 the full control effect; nearly all actives have a fitted effect of over 60% in size
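A549 ARE_Fluc cells (5000/well, 5% FBS OPTI-MEM) pre-incubated 2 h, then treated with compounds 18-24 h at 37C/5% CO2 in concentration-response. CellTiter-Fluor viability read first; BugLite luciferase luminescence after 15 min at room temperature gives Nrf2 activity.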
HepG2 tox-1 = kills HepG2 cells in TGF-b inhibitor counter-screen. HepG2 CAGA-GFP viability, ATP luminescence, 18 h. AID 588856. Potency, µM (titrated, usually from 46.1 µM), for inactives: at the highest dose activity change, negative = cytotoxicity, usual class: cytotoxic. hit rate 0.76% among 410,000
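HepG2 CAGA-GFP cells (1000/well, DMEM with 1% FBS) received compound, then TGF-beta at 500 pg/mL final, and were incubated 18 hours at 37 degrees C. Viability was read by CellTiter-Glo luminescence. Media-only wells were set as complete cell-killing and DMSO as no toxicity.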
TGFb SMAD3 inh = TGF-b pathway inhibition; HepG2 CAGA-GFP TGF-b/SMAD3 reporter, GFP fluorescence, 18 h; TGF-beta stimulated, 500 pg/mL final; Potency, µM (top dose mostly 46.1 µM), for inactives: at the top dose activity, negative = inhibition, actives largely listed as inhibitors; hit rate 1.2% among 410,000; AID 588855; further: on the % scale 0 is the no-effect control and ±100 the full control effect; nearly all actives have a fitted effect of over 65% in size
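GFP signal (ex488/em500-530) from TGF-beta-stimulated HEPG2 CAGA-GFP cells, 500 pg/mL final, 18 h at 37 degrees C in DMEM plus 1% FBS, normalized to unstimulated and DMSO-stimulated controls.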
A549 viability = A549 cytotoxicity, counter-screen for Nrf2 inhibitors. A549 ARE-Fluc cells, CellTiter-Fluor viability, 18-24 h. Potency, µM (highest dose often 46 µM), inactives show at the top dose activity change, negative = cytotoxicity, hits mostly inhibitors. hit rate 0.16% among 390,000; further: on the % scale 0 is the no-effect control and ±100 the full control effect
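A549 ARE_Fluc cells in 5% FBS OPTI-MEM were exposed to compounds in concentration-response for 18-24 h at 37 deg C. Viability was read by CellTiter-Fluor fluorescence (Ex 405/Em 525) after 30 min, before the luciferase read.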
ATXN2 expr inh = ATXN2 expression inhibition; HEK-293 ATXN2-luciferase reporter, luminescence, 24 h; Potency, µM (top dose mostly 57 µM), for inactives: at the highest dose activity change, negative = inhibition, hits mostly inhibitors; hit rate 0.72% among 360,000; AID 1745845; further: on the % scale 0 is the no-effect control and ±100 the full control effect; nearly all actives have a fitted effect of over 55% in size
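ATXN2-luciferase reporter cells (luciferase flanked by upstream and downstream ATXN2 gene portions) were treated 24 h at 37 °C with compounds at up to 57 uM. SteadyGlo luminescence gave expression; GF-AFC fluorescence gave viability.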
TGFb confirm = confirmation of TGF-b signaling inhibitors in HepG2 reporter cells; shares compounds with TGFb SMAD3 inh; Potency, µM (top dose mostly 46.1 µM), for inactives: at the top dose activity, negative = inhibition, usual class: inhibitors; AID 720534; hit rate 63% among 1,600; HepG2 CAGA-GFP TGF-b reporter, GFP fluorescence, 18 h; cells stimulated with TGF-beta, 500 pg/mL; further: on the % scale 0 is the no-effect control and ±100 the full control effect; nearly all actives have a fitted effect of over 65% in size
HepG2 tox-2 = HepG2 cytotoxicity, TGF-b inhibitor counterscreen; Potency, µM (top dose mostly 46.1 µM), inactives show at the highest dose activity, negative = cytotoxicity, usual class: inhibitors; HepG2 CAGA-GFP viability, ATP luminescence, 18 h; cells stimulated with TGF-beta, 500 pg/mL; shares compounds with TGFb SMAD3 inh; hit rate 27% among 1,600; further: on the % scale 0 is the no-effect control and ±100 the full control effect; nearly all actives have a fitted effect of over 70% in size
CCL64 TGFb inh = TGF-b inhibition, CCL64 orthogonal assay. shares compounds with TGFb SMAD3 inh. CCL64 CAGA-GFP reporter, TGF-b stimulated, GFP fluorescence, 18 h. Potency, µM (highest dose often 46.1 µM), for inactives: at the highest dose activity, negative = inhibition, usual class: inhibitors. hit rate 41% among 1,600. AID 720536; further: nearly all actives have a fitted effect of over 65% in size
TGFb COP inh = validation of TGF-b inhibitors in HepG2 COP promoter reporter. shares compounds with TGFb SMAD3 inh. HepG2 COP-GFP TGF-b reporter, GFP fluorescence, 18 h; cells stimulated by added recombinant TGF-beta. Potency, µM (highest dose often 46.1 µM), inactives show at the highest dose activity, negative = inhibition, actives largely listed as inhibitors. hit rate 3% among 1,600; further: nearly all actives have a fitted effect of over 70% in size
* hit, by the source's call; i = inactive; ? = inconclusive; . = no result given. The call rests on the fitted dose curve; in most records, active means well fitted curve in the direction sought with a large enough effect; inconclusive means small, poorly fitted or top-dose-only effect, or another doubt; inactive means no such curve, though single readings can be large; an effect the other way counts as inactive or inconclusive. Potency means the concentration at half of the fitted maximal effect.

SMILES | ATXN viability | Nrf2 inh | HepG2 tox-1 | TGFb SMAD3 inh | A549 viability | ATXN2 expr inh | TGFb confirm | HepG2 tox-2 | CCL64 TGFb inh | TGFb COP inh
O=C(OCC(=O)N1CCCCC1)c1ccc2c(c1)C(=O)N(Cc1ccco1)C2=O | i | 3% | 5% | 24% | 1% | -1% | . | . | . | .
Cc1cc(C)cc(Oc2coc3cc(OC(=O)c4cccs4)ccc3c2=O)c1 | i | 1% | -29% | ? | -10% | 1% | ? | -9% | -2% | -10%
COc1ccc2nc(Nc3nc(CSc4nc5ccccc5[nH]4)cc(=O)[nH]3)nc(C)c2c1 | i | ? | 4% | 2.8µM* | ? | 0% | 8.2µM* | ? | 18µM* | 26%
CCOC(=O)N/N=C/c1cn(Cc2ccc(Cl)cc2)c2ccccc12 | i | 7% | -42% | 13µM* | 6% | 4% | 4.1µM* | 2.6µM* | 5% | 42%
COc1cc(/C=C/C(=O)OCC(=O)N2c3ccccc3NC(=O)C2(C)C)cc(OC)c1OC | i | ? | -68% | ? | -17% | ? | . | . | . | .
CCN(Cc1ccccc1)Cc1c(O)ccc2oc(C)c(C(=O)Nc3ccccc3C)c12 | . | 15% | -21% | ? | -20% | . | . | . | . | .
Cc1ccc(S(=O)(=O)Nc2ccccc2F)cc1C(=O)NCc1ccco1 | i | -8% | 11% | 1% | 1% | -10% | . | . | . | .
O=C(c1ccc(Cl)c([N+](=O)[O-])c1)N1CCN(S(=O)(=O)c2ccc(Cl)cc2)CC1 | i | ? | -15% | 10µM* | -9% | -6% | 13µM* | -17% | ? | -5%
COc1ccc(CN2CCN(c3ncnc4scc(-c5ccc(F)cc5)c34)CC2)cc1 | i | ? | -26% | 11µM* | -12% | ? | 21µM* | ? | ? | 41%
CN(Cc1ccccc1)S(=O)(=O)c1ccc(NC(=S)NC(=O)C2CCCCC2)cc1 | i | ? | -1% | 13µM* | -7% | -35% | 33µM* | ? | 14% | 19%
O=C(COc1ccccc1)N[C@@H]1c2ccccc2CC[C@H]1OCc1ccccc1 | i | ? | -23% | 16µM* | -13% | -37% | ? | ? | 18µM* | 36%
Cc1ccc(C)c(S(=O)(=O)c2nnn3c2nc(NCc2ccc4c(c2)OCO4)c2sccc23)c1 | . | ? | -1% | 7% | -8% | . | . | . | . | .
O=C(NCCCN1CCOCC1)C1CCN(S(=O)(=O)c2ccccc2)CC1 | i | 0% | 0% | 8% | -1% | 2% | . | . | . | .
CCCC(=O)NC(c1ccc(C(C)C)cc1)c1ccc2cccnc2c1O (centres undefined) | i | ? | -30% | -26% | 15% | ? | . | . | . | .
